Records with an inconclusive call do not appear. Calls of active or inactive are those of the source. Unless noted, calls follow the shape of the dose curve; as a rule, active = well fitted curve in the direction sought with a large enough effect in the repeat runs; inconclusive = weak or mixed curves; inactive = no such curve, though single readings can be large; an effect the other way counts as inactive or inconclusive.

For seven compounds, Potency and outcome results are on record in PubChem BioAssay (Tox21).

The nature of assay [1]: A CellTox Green Cytotoxicity Assay to monitor cytotoxicity in HEK293 cells - 32 hour (AID 1224881). Also: nearly all actives have a fitted effect of over 40% in size. The procedure, abridged:
(§1)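 Cells (HEK293, 600/well) and dye reagent are dispensed together. After 5 h at 37 C, 23 nL compound is pinned in. Plates stay at 37 C for 40 h with fluorescence read at 0h, 8h, 16h, 24h, 32h and 40h.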

The nature of assay [2]: A CellTox Green Cytotoxicity Assay to monitor cytotoxicity in HepG2 cells - 0 hour (AID 1224882). Also: nearly all actives have a fitted effect of over 35% in size. The essentials: (§2)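 Cells and non-lytic dye reagent are dispensed together (600 HepG2 cells/well) and incubated 5 h before DMSO compound transfer. Kinetic fluorescence is then recorded in the same wells during 40 h at 37 C.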
Assay [3] can be described thus: A CellTox Green Cytotoxicity Assay to monitor cytotoxicity in HepG2 cells - 32 hour (AID 1224883). Also: nearly all actives have a fitted effect of over 50% in size. The procedure, abridged: as §2
Assay [4] is described as follows: A CellTox Green Cytotoxicity Assay to monitor cytotoxicity in HEK293 cells - 8 hour (AID 1224884). Also: nearly all actives have a fitted effect of over 35% in size. The essentials: as §1
A short description of assay [5]: qHTS RealTime-Glo MT Cell Viability Assay in HepG2 cells - 16 hour (AID 1224885). Also: nearly all actives have a fitted effect of over 50% in size. The procedure, abridged:
(§3)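 HepG2 cells were seeded at 600 cells/well together with NanoLuc luciferase and a cell-permeant prosubstrate, preincubated 5 h at 37 C/5% CO2, then pin-dosed with compounds in DMSO. Nonlytic luminescence from viable cells was read at each time point.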

A short description of assay [6]: qHTS RealTime-Glo MT Cell Viability Assay in HEK293 cells - 24 hour (AID 1224886). Also: top concentration of the series differs between compounds; nearly all actives have a fitted effect of over 50% in size. The essentials:
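HEK293 cells were seeded at 600 cells/well together with NanoLuc luciferase and cell-permeant prosubstrate, preincubated 5 h at 37 C/5% CO2, then given compound in DMSO by pintool. Luminescence from viable-cell prosubstrate reduction was read repeatedly over 40 h.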

A short description of assay [7]: qHTS RealTime-Glo MT Cell Viability Assay in HEK293 cells - 8 hour (AID 1224887). Also: top concentration of the series differs between compounds; nearly all actives have a fitted effect of over 50% in size. The procedure, abridged:
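Real-time viability in HEK293: signal arises when living cells convert a prosubstrate for NanoLuc in the medium, so luminescence tracks viable cell number. Compound (23 nL, DMSO) added 5 h post-seeding; kinetic reads at 0–40 h, 37 C.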

The nature of assay [8]: qHTS RealTime-Glo MT Cell Viability Assay in HepG2 cells - 0 hour (AID 1224889). Also: nearly all actives have a fitted effect of over 50% in size. The essentials: as §3
Background: qHTS replaces the single test concentration by a dilution series.

Assay [9] is described as follows: A CellTox Green Cytotoxicity Assay to monitor cytotoxicity in HepG2 cells - 8 hour (AID 1224890). Also: nearly all actives have a fitted effect of over 45% in size. The procedure, abridged: as §2
Assay [10] is described as follows: qHTS assay to identify small molecule antagonists of the estrogen receptor alpha (ER-alpha) signaling pathway using the BG1 cell line in the presence of 0.1 nM 17-beta-estradiol - cell viability counter screen (AID 1259241). Also: nearly all actives have a fitted effect of over 40% in size. The procedure, abridged:
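VM7Luc4E2 cells (endogenous full-length ER-alpha, 4xERE-luciferase), cultured 5 days in charcoal-stripped serum, exposed to compounds with 0.1 nM 17beta-estradiol (final) for 22 hr at 37C. Viability read in same wells as live-cell protease fluorescence after 30 min.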

Assay [11] can be described thus: qHTS assay to identify small molecule antagonists of the androgen receptor (AR) signaling pathway using the MDA cell line in the presence of 0.5 nM R1881 - cell viability counter screen (AID 1259242). Also: nearly all actives have a fitted effect of over 45% in size. The essentials: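 Steps: plate MDA-kb2 cells, rest 5 hr at 37C without CO2; pin in compounds in DMSO; add R1881 to 0.5 nM final; incubate 16 hr; add CellTiter-Fluor, 30 min; read fluorescence.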

Assay [12] has as its target Androgen receptor (Homo sapiens) (UniProt P10275). The experiment in a line: qHTS assay to identify small molecule antagonists of the androgen receptor (AR) signaling pathway using the MDA cell line in the presence of 0.5 nM R1881 (AID 1259243). Also: nearly all actives have a fitted effect of over 50% in size. The essentials:
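Stably transfected MDA-kb2 cells express luciferase from an MMTV promoter bearing both AR and GR response elements. Compounds plus 0.5 nM R1881 (final) were incubated 16 hr at 37C without CO2, then luminescence measured.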

A short description of assay [13]: qHTS assay to identify small molecule HDAC inhibitors (AID 1259364).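 Also: wild-type HCT-116 cells with endogenous class I/II HDAC activity; top concentration of the series differs between compounds; nearly all actives have a fitted effect of over 45% in size.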 The essentials:
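Cells (HCT-116, wild type) are seeded at 1,500 per well, incubated overnight, treated with compound in DMSO for 2 hr, then developed with HDAC-Glo I/II reagent for 30 min at room temperature.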

Assay [14] is described as follows: qHTS assay to identify small molecule HDAC inhibitors - cell viability counter screen (AID 1259365). The essentials: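 Wild-type HCT-116 cells, 1,500/well, cultured overnight, then compound-treated 2 h at 37 C. Viability measured as ATP luminescence with CellTiter-Glo after 30 min at room temperature.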
A short description of assay [15]: qHTS assay to identify small molecule agonists of the sonic hedgehog signaling (Shh) pathway - cell viability counter screen (AID 1259366). Also: nearly all actives have a fitted effect of over 50% in size. Also: potency is read from the fitted curve at half-maximal effect. The procedure, abridged:
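NIH/3T3-derived Gli1-Luc reporter cells, 2,000 per well, received compound after 4 h and were treated about 23 h at 37C. Viability measured in the same wells by CellTiter-Fluor fluorescence after 1 h.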

The nature of assay [16]: qHTS assay to identify small molecule antagonists of the sonic hedgehog signaling (Shh) pathway - cell viability counter screen (AID 1259367). Also: nearly all actives have a fitted effect of over 55% in size. Also: potency is read from the fitted curve at half-maximal effect. The procedure, abridged: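 Cytotoxicity was assessed in parallel with Shh reporter activity by measuring live-cell protease fluorescence (CellTiter-Fluor) in NIH/3T3 cells stably carrying Gli1-Luc, treated with compound under conditioned medium stimulation for 23 hr plus 1 hr reagent incubation.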

Assay [17] can be described thus: qHTS assay to identify small molecule agonists of the sonic hedgehog signaling (Shh) pathway (AID 1259368; calls by dose curve;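 also: NIH/3T3-derived 3T3Gli1-Luc cells carrying a stable Gli1-driven firefly luciferase reporter; series mostly up to about 92 µM; nearly all actives have a fitted effect of over 15% in size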). The essentials:
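Cells of a mouse NIH/3T3 clone stably expressing luciferase under the Gli1 transcriptional response element are exposed to test chemicals for 24 hr at 37 C. Pathway activation is detected as a rise in luminescence.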

In assay [18] the target is Estrogen receptor (Homo sapiens) (UniProt P03372). Description: qHTS assay to identify small molecule antagonists of the estrogen receptor alpha (ER-alpha) signaling pathway using the BG1 cell line in the presence of 0.1 nM 17-beta-estradiol (AID 1259244). Also: nearly all actives have a fitted effect of over 50% in size. The essentials:
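Antagonist mode: compounds in DMSO are pinned onto VM7Luc4E2 reporter cells, 0.1 nM final 17beta-estradiol is added, and after 22 h at 37C luciferase luminescence is measured with ONE-Glo.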

A short description of assay [19]: qHTS assay to identify small molecule phospholipidosis (PLD) inducers (AID 1259344; active = well fitted curve in the direction sought with a large enough effect; an effect the other way counts as inactive or inconclusive). The essentials: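 Cells (HepG2, 900 per well) attach for 4 h, receive LipidTOX Red and compound together, incubate 24 h at 37 C, are fixed 30 min with paraformaldehyde/Hoechst, then imaged at one site per well.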

Androgen receptor (Homo sapiens), sequence (P10275 whole entry, looked up): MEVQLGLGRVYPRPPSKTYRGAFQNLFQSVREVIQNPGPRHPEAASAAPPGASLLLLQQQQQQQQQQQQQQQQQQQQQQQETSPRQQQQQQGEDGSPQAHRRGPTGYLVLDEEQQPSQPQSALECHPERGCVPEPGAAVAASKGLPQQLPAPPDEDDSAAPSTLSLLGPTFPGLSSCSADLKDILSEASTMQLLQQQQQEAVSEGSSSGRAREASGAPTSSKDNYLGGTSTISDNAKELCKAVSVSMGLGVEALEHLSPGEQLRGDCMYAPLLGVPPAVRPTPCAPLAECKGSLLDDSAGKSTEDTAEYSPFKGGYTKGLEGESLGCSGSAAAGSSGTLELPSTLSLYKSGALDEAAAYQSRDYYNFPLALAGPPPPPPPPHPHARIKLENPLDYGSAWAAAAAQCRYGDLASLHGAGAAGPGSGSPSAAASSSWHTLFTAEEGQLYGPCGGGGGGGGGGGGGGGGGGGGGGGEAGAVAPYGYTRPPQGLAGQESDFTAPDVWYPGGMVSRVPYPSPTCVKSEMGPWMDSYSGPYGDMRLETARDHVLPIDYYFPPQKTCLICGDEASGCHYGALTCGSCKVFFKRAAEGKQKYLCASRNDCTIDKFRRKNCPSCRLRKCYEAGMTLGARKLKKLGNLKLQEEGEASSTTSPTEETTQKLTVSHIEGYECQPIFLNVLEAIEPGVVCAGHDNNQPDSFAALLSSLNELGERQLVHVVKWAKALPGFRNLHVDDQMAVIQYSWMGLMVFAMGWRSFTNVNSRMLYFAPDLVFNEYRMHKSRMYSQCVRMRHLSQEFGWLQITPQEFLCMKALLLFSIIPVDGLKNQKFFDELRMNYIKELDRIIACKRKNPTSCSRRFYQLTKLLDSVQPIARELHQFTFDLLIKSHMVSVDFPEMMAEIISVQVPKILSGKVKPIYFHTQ
Estrogen receptor (Homo sapiens), sequence (P03372 whole entry, looked up): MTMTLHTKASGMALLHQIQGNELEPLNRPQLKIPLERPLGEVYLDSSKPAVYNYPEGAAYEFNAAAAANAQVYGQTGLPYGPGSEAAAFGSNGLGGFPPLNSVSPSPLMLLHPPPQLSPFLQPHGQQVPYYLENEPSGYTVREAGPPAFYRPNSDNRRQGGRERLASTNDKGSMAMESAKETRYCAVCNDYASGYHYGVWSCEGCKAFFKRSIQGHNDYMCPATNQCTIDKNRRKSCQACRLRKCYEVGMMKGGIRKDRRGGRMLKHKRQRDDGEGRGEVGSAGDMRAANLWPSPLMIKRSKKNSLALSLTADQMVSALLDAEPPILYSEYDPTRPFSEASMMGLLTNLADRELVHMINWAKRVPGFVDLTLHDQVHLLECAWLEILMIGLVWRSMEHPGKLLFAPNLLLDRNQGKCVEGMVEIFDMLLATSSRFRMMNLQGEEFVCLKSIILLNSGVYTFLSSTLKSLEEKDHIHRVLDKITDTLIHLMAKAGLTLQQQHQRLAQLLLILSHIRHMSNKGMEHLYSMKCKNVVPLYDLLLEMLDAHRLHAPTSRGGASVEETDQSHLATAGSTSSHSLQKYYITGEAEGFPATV

For the compound `CC(=O)NNc1ccccc1`, the Potency result in assay [1], in assay [2], in assay [3], in assay [4], in assay [5] and in [6] was “inactive” in each case. The Potency result in [7], in assay [9], in [10], in assay [11], in assay [12] and in assay [13] was “inactive” each time. Besides, the Potency entry in assay [14], in [15], in assay [16] and in assay [17] was “inactive” each time. For the same compound, the outcome in assay [8] was inactive.
For `CCOC(=O)c1cncn1C(C)c1ccccc1` (centres undefined), the Potency entry in [1], in assay [2], in assay [3], in [4], in [5] and in [6] was “inactive” in each case. Besides, the Potency entry in assay [7], in assay [9], in assay [10], in [11], in assay [18] and in assay [13] was “inactive” throughout. For the same compound, the Potency result in [14], in [15], in assay [16] and in assay [17] was “inactive” each time. The outcome in [8] and in assay [19] was inactive.
For `COc1ccc2c(c1OC)C(=O)O[C@H]2[C@@H]1c2cc3c(cc2CCN1C)OCO3`, the Potency result in assay [1], in assay [2], in assay [3], in assay [4], in assay [5] and in assay [6] was “inactive” in each case. For the same compound, the Potency entry in [7], in assay [9], in assay [10], in [11], in [12] and in [13] was “inactive” in each case. For the same compound, the Potency result in assay [14] and in assay [17] was “inactive” in each case. The compound was called inactive in assay [8] and in assay [19]. In addition, the Potency in assay [15] and in [16] was 5.96 µM (active) each time.
For `FC(Cl)(Cl)C(F)(Cl)Cl`, the Potency result in assay [1], in [2], in assay [3], in assay [4], in [5] and in assay [6] was “inactive” each time. Also, the Potency entry in [7], in assay [9], in assay [10], in assay [11], in [18] and in assay [13] was “inactive” throughout. The Potency entry in assay [15], in assay [16] and in assay [17] was “inactive” each time. Moreover, the compound was called inactive in assay [8].
Take `C#CC(O)(C=CCl)CC` (centres undefined): the Potency result in [1], in assay [2], in [3], in assay [4], in assay [5] and in assay [6] was “inactive” each time. Besides, the Potency entry in [7], in assay [9], in assay [10], in [11], in assay [12] and in assay [13] was “inactive” in each case. Besides, the Potency entry in [15], in assay [16] and in assay [17] was “inactive” throughout. Further, the compound was called inactive in assay [8].
As for `Clc1ccccc1`, the Potency result in assay [1], in [2], in assay [3], in assay [4], in assay [5] and in assay [6] was “inactive” throughout. The Potency result in assay [7], in [9], in assay [10], in assay [11], in [18] and in [13] was “inactive” in each case. Also, the Potency result in assay [14] and in assay [17] was “inactive” in each case. Besides, the call in assay [8] was inactive. Also, the Potency in assay [16] is 26.9 µM (active).
As for `Cc1cnc(C2=NC(C)(C(C)C)C(=O)N2)c(C(=O)O)c1` (centres undefined), the Potency result in assay [1], in assay [2], in assay [3], in assay [4], in assay [5] and in assay [6] was “inactive” throughout. Also, the Potency result in assay [7], in assay [9], in assay [10], in [11], in assay [12] and in assay [18] was “inactive” each time. Moreover, the Potency result in assay [13], in assay [14], in assay [15], in assay [16] and in assay [17] was “inactive” each time. The compound was called inactive in assay [8].
